Laboratory results from the supplement of paper PMC3334620.
Whole data set: some 33,000 sequences, median “E-score (-0.5 to 0.5)” near -0.035, cut for the highest 2% near 0.34. For the sample, the highest values were picked, then their nearest neighbours and some sequences at random.

Biological target: T1, Mot3 (UniProt P54785)
T1 sequence: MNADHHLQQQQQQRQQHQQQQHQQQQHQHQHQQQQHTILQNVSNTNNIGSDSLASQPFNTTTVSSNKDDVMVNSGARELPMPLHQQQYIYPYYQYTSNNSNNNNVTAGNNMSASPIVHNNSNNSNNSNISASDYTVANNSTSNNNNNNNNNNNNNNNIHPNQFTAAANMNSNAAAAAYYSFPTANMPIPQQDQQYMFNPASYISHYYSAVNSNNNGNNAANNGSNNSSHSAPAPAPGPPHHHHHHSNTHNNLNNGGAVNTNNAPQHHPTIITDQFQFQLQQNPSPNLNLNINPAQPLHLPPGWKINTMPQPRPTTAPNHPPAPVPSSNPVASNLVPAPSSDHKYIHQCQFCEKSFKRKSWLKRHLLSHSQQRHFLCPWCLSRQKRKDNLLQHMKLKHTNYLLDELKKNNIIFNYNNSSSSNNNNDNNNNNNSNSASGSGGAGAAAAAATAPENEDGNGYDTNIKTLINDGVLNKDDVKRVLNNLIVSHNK
Assay: PBM E-score (8-mer binding enrichment) (E-score (-0.5 to 0.5)); higher = stronger / more preferred TF binding
Conditions: protein concentration: 200 nM; construct: GST-full length
Summary of the method: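 GST-tagged yeast TFs (full-length or DNA-binding domain) were made by PURExpress in vitro transcription/translation and applied at about 100-200 nM to universal all-10-mer Agilent arrays. The arrays were made double-stranded by primer extension, on fresh or once-stripped slides. Bound protein was detected with fluorescent anti-GST, and scans were normalised with masliner. Each ungapped eight-base word, pooled with its reverse complement, received an E-score (modified Wilcoxon-Mann-Whitney statistic) from the Universal PBM Analysis Suite.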

First: TAGGCTCA
Second: AAGGCTCG
The “PBM E-score” value of the first is lower: 0.109 for the first, 0.235 for the second.

Going from CAGGCTCG to AAGGCTCA, the “PBM E-score” value falls from 0.342 to 0.336.

Compared with CAGGCTCA, CAGGCTCC is lower in “PBM E-score” value: 0.392 for the first, 0.28 for the second.

Compared with CATTTGGG, CTTAGCCC is higher in “PBM E-score” value: -0.173 for the first, -0.079 for the second.

Compared with GAAAGGAC, AACTTCGC is higher in “PBM E-score” value: -0.118 for the first, -0.0198 for the second.

Compared with ACGCTCCC, CAGAAAAC is higher in “PBM E-score” value: -0.0438 for the first, 0.152 for the second.

Compared with TAGGGAAA, GAGGAAAA is higher in “PBM E-score” value: -0.0198 for the first, 0.0527 for the second.

Compared with ATGGAAAG, ATGGAAAT is higher in “PBM E-score” value: 0.0416 for the first, 0.0932 for the second.

Going from AGGGAAAG to TAGGAAAA, the “PBM E-score” value rises from -0.0829 to 0.384.

First: AAGGAAAT
Second: AGGGAAAT
The “PBM E-score” value of the first is higher: 0.426 for the first, -0.0244 for the second.

Compared with CAGGAAAC, CGGGAAAC is lower in “PBM E-score” value: 0.445 for the first, -0.0422 for the second.

Compared with AAGGAAAG, TACCAATA is lower in “PBM E-score” value: 0.441 for the first, -0.253 for the second.

Going from CACGGTCA to ATCAGCTG, the “PBM E-score” value falls from 0.212 to -0.0375.

Compared with TCAAGTCA, CGACTTGC is lower in “PBM E-score” value: 0.0447 for the first, -0.263 for the second.

First: GATGAAGA
Second: ACCGAGGA
The “PBM E-score” value of the first is lower: -0.135 for the first, -0.111 for the second.

First: ATCGGGGA
Second: AGATAGTC
The “PBM E-score” value of the first is higher: 0.0758 for the first, -0.0427 for the second.

Compared with AGCAGTAG, TCAACGGA is higher in “PBM E-score” value: -0.226 for the first, -0.113 for the second.

First: ATGGAAAA
Second: AAGGAAAA
The “PBM E-score” value of the first is lower: -0.0018 for the first, 0.417 for the second.

First: CCGGAAAG
Second: CAGGAAAA
The “PBM E-score” value of the first is lower: -0.215 for the first, 0.427 for the second.

Going from CAGAAAAG to AAGGAAAC, the “PBM E-score” value rises from -0.0566 to 0.423.

Going from GAGGAAAC to CAGGAAAG, the “PBM E-score” value rises from -0.027 to 0.432.

Compared with CGGAAAAA, CAGAAAAA is lower in “PBM E-score” value: 0.0869 for the first, 0.0512 for the second.

Going from AAGGGAAA to ACGGAAAC, the “PBM E-score” value falls from 0.0842 to -0.122.

First: TATCTTAA
Second: TAAAGCTA
The “PBM E-score” value of the first is lower: 0.153 for the first, 0.19 for the second.

First: CAGACCGG
Second: ACTCGAAT
The “PBM E-score” value of the first is lower: -0.14 for the first, 0.00379 for the second.

Going from CTCAGCAG to TGTAAAAA, the “PBM E-score” value rises from -0.113 to 0.379.

First: AGTAAAAA
Second: AGTAAACA
The “PBM E-score” value of the first is lower: 0.16 for the first, 0.251 for the second.

Compared with TGTAAACA, TGTAATAA is lower in “PBM E-score” value: 0.387 for the first, 0.375 for the second.

Going from GGTAATAA to CGTAAAAA, the “PBM E-score” value rises from 0.163 to 0.258.

Compared with CGTAATAA, GGTAAACA is higher in “PBM E-score” value: 0.288 for the first, 0.323 for the second.

Compared with GGAGAAAA, ACCTGTCA is higher in “PBM E-score” value: -0.133 for the first, -0.0178 for the second.

Compared with AAGGCTAT, ACGGTGCA is higher in “PBM E-score” value: -0.0295 for the first, 0.184 for the second.

Going from ACGGTGCC to ACGGTGCG, the “PBM E-score” value falls from 0.343 to 0.0148.

Compared with CAGAGATG, TAGGGTCA is lower in “PBM E-score” value: 0.0978 for the first, -0.0851 for the second.

First: AAGGTCTG
Second: AATCTACA
The “PBM E-score” value of the first is lower: -0.0775 for the first, 0.349 for the second.

Compared with AATCTACT, CATCTACA is higher in “PBM E-score” value: -0.0291 for the first, 0.262 for the second.

Compared with AGTTCCGG, AGTTCCTG is higher in “PBM E-score” value: -0.359 for the first, 0.403 for the second.

Going from GCTTCCTA to AGTTCCTC, the “PBM E-score” value falls from 0.106 to 0.0435.

Going from GGTTCCTA to GGTTCCAA, the “PBM E-score” value falls from 0.454 to -0.208.

Compared with AGTTCCTA, ACTTCCTA is lower in “PBM E-score” value: 0.433 for the first, -0.09 for the second.

First: CATTCCTA
Second: CGTTCCTC
The “PBM E-score” value of the first is lower: -0.129 for the first, 0.167 for the second.

Compared with AGTTCCGA, CGTTCCTA is higher in “PBM E-score” value: -0.142 for the first, 0.455 for the second.

Compared with CCAATCCC, AGAGGGCC is lower in “PBM E-score” value: -0.127 for the first, -0.371 for the second.

Going from GGGGTAGA to AGGTCTTC, the “PBM E-score” value falls from -0.0141 to -0.0921.

First: CGCTAACG
Second: GGACTACA
The “PBM E-score” value of the first is lower: -0.0607 for the first, 0.102 for the second.

Going from ACCCCCTA to AGGCGAAC, the “PBM E-score” value rises from -0.298 to -0.0626.

Compared with ACAGTTCT, AAGAGGCT is lower in “PBM E-score” value: -0.132 for the first, -0.222 for the second.

Going from AAGAGGCA to CAGAGGCA, the “PBM E-score” value falls from 0.391 to 0.299.

First: TAGAGGCA
Second: GCGAGGCA
The “PBM E-score” value of the first is higher: 0.389 for the first, 0.148 for the second.

Compared with CCGAGGCA, GAGAGGCA is lower in “PBM E-score” value: 0.308 for the first, 0.239 for the second.

Compared with TCGAGGCA, TAGAGGGA is lower in “PBM E-score” value: 0.346 for the first, -0.0707 for the second.

First: AAGACCTG
Second: TGACTAAA
The “PBM E-score” value of the first is lower: -0.079 for the first, 0.0227 for the second.

Compared with GGCTAATA, ATCGAACA is higher in “PBM E-score” value: -0.151 for the first, -0.0411 for the second.

Compared with GATTGTCC, AGGAAGCC is lower in “PBM E-score” value: -0.0522 for the first, -0.161 for the second.

Going from CATATGTA to AATATGTA, the “PBM E-score” value falls from 0.318 to 0.277.

First: CCTATGTA
Second: ACTATGTA
The “PBM E-score” value of the first is lower: 0.348 for the first, 0.36 for the second.

Compared with AGTATGTA, GCTATGTA is higher in “PBM E-score” value: 0.289 for the first, 0.341 for the second.

Compared with ACTATGTG, CGTATGTA is higher in “PBM E-score” value: 0.0709 for the first, 0.309 for the second.

Compared with ACTATGTC, GGTATGTA is higher in “PBM E-score” value: 0.104 for the first, 0.343 for the second.

Compared with CCTATGTC, GCTATGCA is lower in “PBM E-score” value: 0.172 for the first, -0.154 for the second.

Compared with ACAACTAG, GTCCGGAA is lower in “PBM E-score” value: -0.0235 for the first, -0.0613 for the second.

First: TCCCCCCA
Second: AAAGTCGG
The “PBM E-score” value of the first is lower: -0.354 for the first, -0.0308 for the second.

Going from GAAGGGAA to CGATGGCC, the “PBM E-score” value falls from -0.213 to -0.268.

First: AATAACAT
Second: AATAACAG
The “PBM E-score” value of the first is higher: 0.349 for the first, 0.254 for the second.

First: AATAACAC
Second: ACGCCGGC
The “PBM E-score” value of the first is higher: 0.31 for the first, -0.185 for the second.

Going from CGTAGCCC to ACGTACCG, the “PBM E-score” value rises from -0.0561 to 0.00315.

First: GGGTACCA
Second: CGGTACCG
The “PBM E-score” value of the first is higher: -0.0217 for the first, -0.156 for the second.

Going from CGGTACCC to AGGTACCA, the “PBM E-score” value rises from -0.277 to 0.361.

Compared with AGGTACCC, AAGTACCT is lower in “PBM E-score” value: 0.361 for the first, 0.338 for the second.

Compared with TGGTACCA, ACGTACCT is higher in “PBM E-score” value: -0.0506 for the first, 0.292 for the second.

Going from AGGTACCG to AGGTACCT, the “PBM E-score” value rises from 0.407 to 0.434.

Compared with GGGTACCC, ACAATACC is higher in “PBM E-score” value: -0.304 for the first, 0.172 for the second.

Compared with GAAGCTAC, AGCTGAAC is lower in “PBM E-score” value: -0.0982 for the first, -0.255 for the second.

Going from CTTTTCGA to GATCCTCC, the “PBM E-score” value falls from -0.07 to -0.303.

Compared with GTCCGGAC, AAGACAGA is higher in “PBM E-score” value: 0.0843 for the first, 0.149 for the second.

Compared with AACCTGAC, AACCTGAG is lower in “PBM E-score” value: -0.0317 for the first, -0.0479 for the second.

Compared with AACCTGTG, ACGTTCCT is higher in “PBM E-score” value: 0.357 for the first, 0.447 for the second.

Compared with AAGTTCCG, AAGTTCCT is higher in “PBM E-score” value: 0.0427 for the first, 0.341 for the second.

First: ACGTTCCA
Second: AAGTTCCC
The “PBM E-score” value of the first is higher: 0.0401 for the first, -0.309 for the second.

First: ACGTTCCG
Second: AAACTTCC
The “PBM E-score” value of the first is higher: -0.144 for the first, -0.145 for the second.

Compared with ACAGTAGT, AGAGTGGA is higher in “PBM E-score” value: -0.0747 for the first, -0.0533 for the second.

First: ACCGGTTC
Second: AACTGGTG
The “PBM E-score” value of the first is higher: -0.148 for the first, -0.193 for the second.

Going from CAGGAGGC to AGAAGAGA, the “PBM E-score” value falls from -0.0461 to -0.102.

First: TAACACGA
Second: CAACACGA
The “PBM E-score” value of the first is higher: 0.402 for the first, 0.363 for the second.

Going from CAACACGC to CAACACGG, the “PBM E-score” value falls from 0.322 to 0.302.

Going from AAACACGA to GAACACGA, the “PBM E-score” value falls from 0.292 to 0.187.
